# MOR-DOR ag – OPRM1-OPRD1 heterodimerization agonism | P35372+P41143 | hit rate 0.3% among 340,000 | activation, % at 9.3 µM | cells, luminescence | AID 504326; in the data active = activation above about 18%;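 also: 0% = vehicle-treated cells and 100% = reference agonist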
# MOR-DOR inv ag-1 – inverse agonist of human OPRM1-OPRD1 heterodimerization; P35372+P41143; cell-based MOR-DOR heterodimer luminescence, inverse agonism; inhibition, % at 9.3 µM; hit rate 0.21% among 340,000; AID 504357; in the data active = inhibition above about 22%, passing the limit was not always enough;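 also: 0% = cells with DMSO and 100% = wells without cells with DMSO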
# HTR5A inv ctr – counter-screen for OPRM1-OPRD1 inverse agonists: human HTR5A inverse agonism | HTR5A cell line, luminescence | inhibition, % at 9.3 µM | hit rate 0.083% among 340,000; in the data active = inhibition mostly above about 23%, no sharp cut-off; inactive = mostly below about 18%;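 also: 0% = cells with DMSO and 100% = no-cell wells with DMSO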
# p-CIP stab down – lowers stability of the mouse p/CIP coactivator protein; Q05BA5; F442A p/CIP-EGFP cells, EGFP fluorescence, 16 h; decrease of EGFP signal, % at 10 µM; hit rate 0.01% among 290,000; AID 1984;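 active = EGFP signal decrease of at least 30% at 10 µM or well 3 SD below plate mean, unless failing retest; inactive = the rest, including hits failing retest or dose response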
# beta cell repl – induces beta-cell replication in MIN6 cells | MIN6 cells proliferation, ATPlite luminescence, 48 h; cells starved in 0.2% serum; 100% = growth in 10% serum | proliferation, % at 10 µM | hit rate 0.29% among 330,000;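 active = compounds whose signal lies at least 3.5 SD above the mean of all wells on their plate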;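 also: 0% = DMSO-treated cells in low-serum medium and 100% = 10% serum control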
# HTR5A ag ctr – HTR5A agonism, opioid heterodimer counter-screen; P47898; activation, % at 9.3 µM; HTR5A agonist assay, luminescence, cell-based; hit rate 0.61% among 340,000; in the data active = activation mostly above about 9.5%, no sharp cut-off; inactive = mostly below about 7.6%;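 also: 0% = cells with vehicle only and 100% = reference agonist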
# OPRM1-D1 inv cf – OPRM1-OPRD1 heterodimer inverse agonism, confirmation; shares compounds with MOR-DOR inv ag-1; cells expressing OPRM1/OPRD1 heterodimer, luminescence; inhibition, % at 9.3 µM; hit rate 20% among 580; AID 504900; in the data active = inhibition above about 32%;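 also: 0% = cells with DMSO and 100% = wells lacking cells with DMSO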
# HTR5A inv count – HTR5A inverse agonism, opioid heterodimer counter-screen; inhibition, % at 9.3 µM; HTR5A-expressing cells, luminescence; 580 tested, under 10 active; AID 504914; shares compounds with MOR-DOR inv ag-1;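 also: 0% = cells with DMSO and 100% = no-cell wells with DMSO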
# MOR-DOR inv ag-2 – opioid heterodimer inverse agonism, HTR5A counter-screen | shares compounds with HTR5A inv ctr | U2OS counter-screen cells, complementation luminescence | inhibition, % at 9.3 µM | 190 tested, under 10 active | AID 504912;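 also: 0% = cells with DMSO and 100% = wells without cells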
# HTR5A inv confrm – HTR5A (human) inverse agonism, confirmation | shares compounds with HTR5A inv ctr | inhibition, % at 9.3 µM | HTR5A-expressing cells, luminescence | 190 tested, under 10 active | AID 504916;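 also: 0% = cells with DMSO and 100% = no cells with DMSO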
# * marks the source's active call; other numbers are inactive results; i = inactive; x = no result shown. Most compounds without a hit are left out; they make up all but 1.4% or so of the library. Unless noted, no rule for the calls is given here.
SMILES,MOR-DOR ag,MOR-DOR inv ag-1,HTR5A inv ctr,p-CIP stab down,beta cell repl,HTR5A ag ctr,MOR-DOR inv ag-2,HTR5A inv confrm,others
CC1(C)Cc2cccc(OCC(=O)OCC(=O)Nc3ccc(C(N)=O)cc3)c2O1,0,-3,7,x,2,3,x,x,
COc1cccc(NC(=S)N/N=C2/CCCCc3ccccc32)c1,-5,30,35*,1,x,-14,-18,5,
O=C(CCCN1C(=O)NC2(CCCC2)C1=O)NCc1ccccc1,-5,17,8,x,1,0,x,x,
CCCCc1nc2c(C)c(N)cnc2n1Cc1cccc([N+](=O)[O-])c1,-2,8,-12,-1,-4,3,x,x,
COc1ccc(-n2c(Cc3cccn3C)nnc2SCC(=O)NC2CCCCC2)cc1,-3,14,33*,-2,0,-12,-8,0,
O=C(NNc1ncc(C(F)(F)F)cc1Cl)c1ccc(Cl)c(Cl)c1,-3,15,-4,-21,-3,2,x,x,
COc1ccc(Cl)cc1NC(=O)Nc1cnccn1,0,2,41*,1,-1,-16,-51,-3,
O=C(OCC(=O)N1CCOCC1)c1cc(-c2ccccc2)nc2ccccc12,-2,8,6,x,-3,-2,x,x,
Cc1cc(C)n(-c2nc(Nc3ccccc3)nc(-n3nc(C)cc3C)n2)n1,-5,23,6,-15,-1,-1,x,x,
N#C/C(=C1/C(=O)Nc2ccc(Br)cc21)c1ccccn1,-11,49*,12,0,-4,-4,x,x,OPRM1-D1 inv cf=i;HTR5A inv count=4
CC1CC(C)CN(c2ncc3c(n2)CC(c2ccc(Cl)cc2)CC3=O)C1 (stereo unspecified),-1,4,32*,-11,-7,-10,-13,-9,
CC(=O)N1CCc2cc(Br)cc(S(=O)(=O)N3CCN(c4ccccn4)CC3)c21,-1,8,46*,-9,0,1,-40,8,
Cc1ccc(C(=O)COC(=O)CN2C(=O)C3C4CCC(C4)C3C2=O)cc1[N+](=O)[O-] (stereo unspecified),-9,53*,23,-4,0,-6,x,x,OPRM1-D1 inv cf=-32;HTR5A inv count=5
COC(=O)c1nc2nc(C)cc(C(F)(F)F)n2n1,1,-6,-7,-10,-3,3,x,x,
COc1ccccc1CNC(=O)c1cc(-c2ccccc2)n(Cc2cc(C)no2)n1,0,2,-37,x,-6,13,x,x,
CN(C)c1nc(C(=O)Nc2ccccc2)nc(N(C)C)n1,-1,5,-1,-11,0,2,x,x,
Cc1ccc(C(=O)COC(=O)CN2C(=O)C3C4C=CC(C4)C3C2=O)cc1[N+](=O)[O-] (stereo unspecified),-5,38*,12,-15,-2,-4,x,x,OPRM1-D1 inv cf=-70;HTR5A inv count=-15
Cc1ccccc1CN1C(=O)C(O)(CC(=O)c2ccncc2)c2ccccc21 (stereo unspecified),-8,45*,3,-13,-5,-1,x,x,OPRM1-D1 inv cf=-84;HTR5A inv count=-32
Cc1cccc(C)c1N(CC(=O)NCc1ccc(F)cc1)C(=O)c1csnn1,2,-11,-2,-8,3,1,x,x,
CC(Sc1ncccn1)C(=O)NC1CCCC1 (stereo unspecified),-4,15,37*,x,7,9,-12,-87,
CCn1c(=O)cc(SCC(=O)N2CCN(c3ccccn3)CC2)c2ccccc21,-2,9,29,13,x,0,x,x,
O=C1OC(CC(=O)N(Cc2nnc(-c3ccccc3Cl)o2)C2CC2)c2ccccc21 (stereo unspecified),-3,16,18,x,1,-5,x,x,
